# Measurements reported in paper PMC7862700, “An all-to-all approach to the identification of sequence-specific readers for epigenetic DNA modifications on cytosine”.
# Experiments:
# Experiment in all cases: DAPPL (digital affinity profiling via proximity ligation, sequencing); 10 mM Tris-HCl pH 7.5, 50 mM NaCl, 1 mM DTT, 4% glycerol, room temperature, 30 min; GST-TFs on glutathione beads, 16-mer random dsDNA library, 0.1% formaldehyde crosslink after washing; high values mean tight binding
# Settings in all cases: protein: recombinant; tags: N-terminal GST; dsDNA, one strand shown
# ETV1 = ETV1 (Homo sapiens, UniProt P50549 1-477)
# ETV1, sequence (P50549 whole entry, the tested form may be a part): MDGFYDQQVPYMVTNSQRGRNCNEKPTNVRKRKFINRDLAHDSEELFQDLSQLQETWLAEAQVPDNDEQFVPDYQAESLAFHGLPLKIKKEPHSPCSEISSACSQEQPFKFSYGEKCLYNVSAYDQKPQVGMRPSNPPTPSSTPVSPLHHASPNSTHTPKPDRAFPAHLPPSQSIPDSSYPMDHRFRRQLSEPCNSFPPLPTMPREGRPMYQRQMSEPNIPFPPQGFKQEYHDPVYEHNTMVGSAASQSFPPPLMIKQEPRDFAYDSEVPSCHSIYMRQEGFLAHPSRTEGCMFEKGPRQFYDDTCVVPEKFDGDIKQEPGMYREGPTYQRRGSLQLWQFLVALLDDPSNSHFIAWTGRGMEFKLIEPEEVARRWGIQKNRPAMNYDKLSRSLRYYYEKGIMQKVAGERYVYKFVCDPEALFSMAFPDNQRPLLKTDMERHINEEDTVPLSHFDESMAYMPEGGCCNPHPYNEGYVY
# Outline: (§1)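 Pools of DNA-barcoded human transcription factors, expressed in yeast as GST fusions on glutathione beads and combined with a tag-only sample, were incubated with 200 nmole of a 16-mer random double-stranded DNA library. Incubation took 30 min at room temperature in Tris/NaCl/DTT/glycerol buffer and was followed by washing, 0.1% formaldehyde crosslinking, proximity ligation (BsaI/T4 ligase, 1 h, 37 °C), PCR amplification and sequencing on an Illumina NextSeq500. Binding signal is the ratio of a hexamer's read frequency for a factor to its frequency for the tag-only sample.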
# ERF = molecular target: T1, ERF (Homo sapiens, UniProt P50548 1-548)
# T1 sequence: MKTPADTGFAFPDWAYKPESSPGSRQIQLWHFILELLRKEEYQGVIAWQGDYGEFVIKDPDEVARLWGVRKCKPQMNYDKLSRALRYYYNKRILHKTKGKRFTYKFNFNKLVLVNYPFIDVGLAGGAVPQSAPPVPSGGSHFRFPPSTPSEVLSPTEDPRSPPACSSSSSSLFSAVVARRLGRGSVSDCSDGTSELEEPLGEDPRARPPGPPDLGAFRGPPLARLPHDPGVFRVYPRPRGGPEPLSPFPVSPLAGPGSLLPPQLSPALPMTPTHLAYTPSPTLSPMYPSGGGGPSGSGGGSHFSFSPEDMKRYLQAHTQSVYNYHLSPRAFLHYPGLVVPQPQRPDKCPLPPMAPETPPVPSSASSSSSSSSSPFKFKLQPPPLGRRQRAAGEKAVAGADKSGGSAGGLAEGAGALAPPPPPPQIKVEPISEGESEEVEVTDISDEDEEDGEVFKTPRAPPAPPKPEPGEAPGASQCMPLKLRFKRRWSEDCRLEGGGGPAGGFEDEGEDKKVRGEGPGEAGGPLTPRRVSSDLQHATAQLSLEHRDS
# Outline: as §1
# ETV3L = molecular target: T2, ETV3L (Homo sapiens, UniProt Q6ZN32 1-361)
# T2 sequence: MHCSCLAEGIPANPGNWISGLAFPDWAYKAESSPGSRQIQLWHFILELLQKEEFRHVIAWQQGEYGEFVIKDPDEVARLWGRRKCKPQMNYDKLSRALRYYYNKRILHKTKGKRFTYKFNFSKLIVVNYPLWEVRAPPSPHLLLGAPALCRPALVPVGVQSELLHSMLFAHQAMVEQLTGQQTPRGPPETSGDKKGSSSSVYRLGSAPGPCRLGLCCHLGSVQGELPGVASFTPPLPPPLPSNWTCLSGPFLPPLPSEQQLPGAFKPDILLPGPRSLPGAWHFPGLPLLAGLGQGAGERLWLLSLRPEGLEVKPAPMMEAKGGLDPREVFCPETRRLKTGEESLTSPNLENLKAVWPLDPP
# Outline: as §1
# ETS2 = molecular target: T3, ETS2 (Homo sapiens, UniProt P15036 1-469)
# T3 sequence: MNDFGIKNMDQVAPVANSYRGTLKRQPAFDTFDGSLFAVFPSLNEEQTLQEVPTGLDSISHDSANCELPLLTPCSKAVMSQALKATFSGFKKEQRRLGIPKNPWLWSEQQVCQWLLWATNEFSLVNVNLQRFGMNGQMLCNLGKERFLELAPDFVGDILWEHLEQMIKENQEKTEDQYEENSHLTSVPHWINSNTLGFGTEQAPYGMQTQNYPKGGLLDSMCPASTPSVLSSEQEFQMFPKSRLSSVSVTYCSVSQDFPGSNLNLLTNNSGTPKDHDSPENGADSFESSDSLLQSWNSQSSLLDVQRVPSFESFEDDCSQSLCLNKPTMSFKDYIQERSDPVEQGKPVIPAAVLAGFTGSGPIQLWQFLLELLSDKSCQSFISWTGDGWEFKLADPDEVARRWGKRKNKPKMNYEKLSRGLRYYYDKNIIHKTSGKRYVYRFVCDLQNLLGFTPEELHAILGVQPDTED
# Outline: as §1
# SPDEF = molecular target: T4, SPDEF (Homo sapiens, UniProt O95238 1-335)
# T4 sequence: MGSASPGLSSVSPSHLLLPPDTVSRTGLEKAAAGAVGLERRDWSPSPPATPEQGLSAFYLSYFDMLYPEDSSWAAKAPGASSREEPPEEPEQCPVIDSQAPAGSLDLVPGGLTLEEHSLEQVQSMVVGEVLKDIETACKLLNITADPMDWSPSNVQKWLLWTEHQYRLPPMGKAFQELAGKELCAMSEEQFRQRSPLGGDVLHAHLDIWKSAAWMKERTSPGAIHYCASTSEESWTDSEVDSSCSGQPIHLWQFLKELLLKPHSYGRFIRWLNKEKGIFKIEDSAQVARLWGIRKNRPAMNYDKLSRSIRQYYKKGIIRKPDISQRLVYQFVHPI
# Outline: as §1
# ETV7 = molecular target: T5, ETV7 (Homo sapiens, UniProt Q9Y603 1-341)
# T5 sequence: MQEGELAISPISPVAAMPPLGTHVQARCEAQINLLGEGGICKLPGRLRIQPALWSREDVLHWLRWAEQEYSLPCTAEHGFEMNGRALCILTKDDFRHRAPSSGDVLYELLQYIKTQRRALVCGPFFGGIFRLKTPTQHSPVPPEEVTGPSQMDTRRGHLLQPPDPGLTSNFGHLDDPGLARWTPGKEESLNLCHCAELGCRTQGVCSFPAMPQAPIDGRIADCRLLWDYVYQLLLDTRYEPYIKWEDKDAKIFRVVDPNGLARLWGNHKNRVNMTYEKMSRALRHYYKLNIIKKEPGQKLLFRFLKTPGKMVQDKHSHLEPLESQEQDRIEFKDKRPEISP
# Outline: as §1
# ELF5 = molecular target: T6, ELF5 (Homo sapiens, UniProt Q9UKW6-2 1-255)
# T6 sequence: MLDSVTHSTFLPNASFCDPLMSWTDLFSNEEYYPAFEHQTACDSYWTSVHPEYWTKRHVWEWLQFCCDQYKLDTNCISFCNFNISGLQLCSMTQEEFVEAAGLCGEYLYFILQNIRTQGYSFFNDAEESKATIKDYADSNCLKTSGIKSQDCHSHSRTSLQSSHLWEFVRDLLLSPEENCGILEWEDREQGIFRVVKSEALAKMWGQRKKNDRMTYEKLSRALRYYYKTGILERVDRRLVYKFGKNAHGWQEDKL
# Outline: as §1
# ETV3 = molecular target: T7, ETV3 (Homo sapiens, UniProt P41162-2 1-143)
# T7 sequence: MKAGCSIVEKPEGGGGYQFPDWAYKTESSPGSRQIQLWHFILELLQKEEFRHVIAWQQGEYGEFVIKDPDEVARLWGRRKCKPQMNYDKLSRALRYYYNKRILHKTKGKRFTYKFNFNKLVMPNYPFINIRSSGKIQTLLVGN
# Outline: as §1
# ETV6 = ETV6 (Homo sapiens, UniProt P41212 1-452)
# ETV6, sequence (P41212 whole entry): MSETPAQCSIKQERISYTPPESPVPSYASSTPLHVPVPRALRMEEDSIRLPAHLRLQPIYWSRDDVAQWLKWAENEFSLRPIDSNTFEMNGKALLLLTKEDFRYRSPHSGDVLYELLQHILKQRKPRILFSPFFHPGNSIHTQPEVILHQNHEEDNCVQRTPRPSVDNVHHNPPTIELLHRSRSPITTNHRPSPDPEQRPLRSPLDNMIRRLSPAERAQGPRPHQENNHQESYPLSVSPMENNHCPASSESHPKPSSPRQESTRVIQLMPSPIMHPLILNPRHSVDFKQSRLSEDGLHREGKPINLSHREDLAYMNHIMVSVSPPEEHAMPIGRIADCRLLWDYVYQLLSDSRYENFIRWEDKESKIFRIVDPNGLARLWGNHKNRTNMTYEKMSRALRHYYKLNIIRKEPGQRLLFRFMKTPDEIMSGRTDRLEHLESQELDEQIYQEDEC
# Outline: as §1
sequence,measurement,setting,value
TGGATG,binding signal,ETV1,"1.54 fold enrichment (6-mer frequency, TF over GST control)"
same,binding signal,ERF,"1.46 fold enrichment (6-mer frequency, TF over GST control)"
same,binding signal,ETV3L,"1.53 fold enrichment (6-mer frequency, TF over GST control)"
same,binding signal,ETS2,"1.4 fold enrichment (6-mer frequency, TF over GST control)"
same,binding signal,SPDEF,"1.53 fold enrichment (6-mer frequency, TF over GST control)"
same,binding signal,ETV7,"1.68 fold enrichment (6-mer frequency, TF over GST control)"
same,binding signal,ELF5,"1.45 fold enrichment (6-mer frequency, TF over GST control)"
same,binding signal,ETV3,"1.57 fold enrichment (6-mer frequency, TF over GST control)"
same,binding signal,ETV6,"1.44 fold enrichment (6-mer frequency, TF over GST control)"
